Hits are enriched below; roughly 3% of the tested compounds scored in any of these assays.
SENP7 inh = blocks the human protease SENP7; Q9BQF6; recombinant SENP7, Z-RLRGG-aminoluciferin luminescence, 40 min; inhibition, % at 5 µM; 330,000 compounds, 1.5% hits; AID 434973;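 active means inhibition above about 50% at the single test dose, limit read from the data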;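 further: plate controls were DMSO with enzyme for no effect and no enzyme buffer wells for full effect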
SENP6 block = SENP6 protease inhibition; 330,000 compounds, 1.8% hits; Recombinant SENP6 catalytic domain, aminoluciferin luminescence; AID 2599; inhibition, % at 10 µM; Q9GZR1;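 active means inhibition above about 50% at the single tested dose, limit read from the data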;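 further: plate controls were DMSO wells with enzyme for no effect and DMSO wells lacking enzyme for full effect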
C8 TRAIL sens = caspase-8 TRAIL sensitization. NB7+C8 cells + TRAIL, ATPlite viability luminescence. inhibition (viability loss, TRAIL sensitization), % at 10 µM. 360,000 compounds, 1% hits. AID 624354;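 active means compounds causing at least 50% loss of cell viability in the single-dose screen, relative to plate controls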
PPC-1+TRAIL kill = compounds killing PPC-1 cancer cells with TRAIL present (potentiator screen, no TRAIL-free arm) | PPC-1 cells + TRAIL, ATPLite viability luminescence | cell killing (% activity), % at 4 µM or 5 µM | 220,000 compounds, 0.41% hits | AID 1443;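 active means cell killing above 50% in the first pass at 4 µM, then a duplicate retest at 5 µM averaging 50% or more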;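 further: plate controls were cells with TRAIL plus DMSO for no effect and medium-only wells lacking cells for full effect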
SENP8 block-1 = SENP8 protease inhibition. Q96LD8. purified SENP8, Z-RLRGG-aminoluciferin cleavage, luminescence. inhibition, % at 10 µM. 330,000 compounds, 1.2% hits. AID 2540; in the data active means inhibition above about 50%
Target sequence (Q96LD8 whole entry, looked up): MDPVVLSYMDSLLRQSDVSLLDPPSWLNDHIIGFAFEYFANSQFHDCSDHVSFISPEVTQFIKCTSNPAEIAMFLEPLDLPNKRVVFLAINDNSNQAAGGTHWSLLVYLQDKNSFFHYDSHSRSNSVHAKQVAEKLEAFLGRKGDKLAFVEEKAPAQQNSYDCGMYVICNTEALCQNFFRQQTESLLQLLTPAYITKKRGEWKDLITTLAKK
SENP8 block-2 = inhibitors of human SENP8 protease. recombinant SENP8, Nedd8 substrate fluorescence. inhibition, % at 20 µM. 360,000 compounds, 0.64% hits. Q96LD8; in the data active means inhibition mostly above about 40%, no sharp cut-off; inactive means mostly below about 27%
SENP8 conf-1 = human SENP8 inhibition, confirmed. shares compounds with SENP7 inh. Recombinant SENP8, Z-RLRGG-aminoluciferin luminescence, 60 min. inhibition, % at 12.5 µM. 6,200 compounds, 40% hits. AID 488912;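 active means mean inhibition across replicates above about 50%, limit read from the data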
SENP6 confirm = confirmation of human SENP6 protease inhibitors | shares compounds with SENP7 inh | 6,200 compounds, 58% hits | AID 488915 | recombinant SENP6, Z-RLRGG-aminoluciferin luminescence | inhibition, % at 12.5 µM
SENP7 confirm = human SENP7 inhibition, confirmed | recombinant SENP7, Z-RLRGG-aminoluciferin luminescence, 40 min | shares compounds with SENP7 inh | 6,200 compounds, 69% hits | inhibition, % at 12.5 µM
Casp3 SENP sel = inhibits human caspase-3 in SENP selectivity test. shares compounds with SENP7 inh. purified caspase-3, Z-DEVD-aminoluciferin luminescence, 60 min. inhibition, % at 12.5 µM. 6,200 compounds, 60% hits;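 active means mean inhibition above about 50%, limit read from the data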;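 further: plate controls were enzyme with DMSO for no effect and wells without caspase-3 for full effect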
Target sequence (P42574 28-227 limits assumed): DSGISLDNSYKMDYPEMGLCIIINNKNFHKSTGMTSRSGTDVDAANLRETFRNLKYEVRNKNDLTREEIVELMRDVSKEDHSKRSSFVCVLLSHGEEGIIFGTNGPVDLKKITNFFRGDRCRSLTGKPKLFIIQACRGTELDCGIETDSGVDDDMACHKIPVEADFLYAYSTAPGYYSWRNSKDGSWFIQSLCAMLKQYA
SENP luc ctr = interferes with luciferase luminescence in SENP counter-screen; shares compounds with SENP7 inh; Pre-incubated SENP8/Z-RLRGG-aminoluciferin, luciferase luminescence interference; inhibition, % at 12.5 µM; 6,200 compounds, 39% hits; AID 488919;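 active means mean inhibition above about 50% when retested at one dose, limit read from the data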;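 further: plate controls were DMSO wells with completed reaction for no effect and substrate without enzyme for full effect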
SENP8 conf-2 = confirmation of human SENP8 protease inhibitors. 1,400 compounds, 15% hits. purified SENP8, Nedd8-AMC/pro-Nedd8 cleavage fluorescence, 30 min. shares compounds with SENP8 block-2. inhibition, % at 25 µM. AID 624319; in the data active means inhibition mostly above about 39%, no sharp cut-off; inactive means mostly below about 34%
Numbers without * were called inactive.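 How the source made its calls, unless noted: active means mean inhibition above about 50% in the one-dose retest (limit read from the data); inactive means the rest.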

Screening O=[N+]([O-])c1nn(-c2ccc3c(c2)OCCO3)n(O)c1=NCc1ccc(F)cc1Cl returned SENP7 inh 65*, SENP6 block 50*, C8 TRAIL sens 7, PPC-1+TRAIL kill 8, SENP8 block-1 11, SENP8 block-2 52*, SENP8 conf-1 5, SENP6 confirm 20, SENP7 confirm 28, Casp3 SENP sel 10, SENP luc ctr 6 and SENP8 conf-2 21.
`CCS(=O)(=O)N1CCCC(C(=O)N2CCc3ccccc3C2)C1` (stereo not drawn) gave SENP7 inh 4, SENP6 block 1, C8 TRAIL sens -1, PPC-1+TRAIL kill -6, SENP8 block-1 5, SENP8 block-2 53* and SENP8 conf-2 54*.
For O=C(Nc1nc2ccsc2c(=O)s1)c1ccco1 the results were SENP7 inh 77*, SENP6 block 72*, C8 TRAIL sens -3, PPC-1+TRAIL kill 12, SENP8 block-1 53*, SENP8 block-2 -86, SENP8 conf-1 79*, SENP6 confirm 72*, SENP7 confirm 94*, Casp3 SENP sel 46 and SENP luc ctr 77*.
Cc1ccc(CN2CC(N3CC=CC3)CS2(=O)=O)cc1 (stereo not drawn) was read as C8 TRAIL sens -5, SENP8 block-2 48* and SENP8 conf-2 26.
`CC(Oc1cccc(Cl)c1)C(=O)Nc1ccc(S(=O)(=O)N(C)C2CCN(C)CC2)cc1` (stereo not drawn) gave SENP7 inh 1, SENP6 block -9, C8 TRAIL sens 5, SENP8 block-1 -9 and SENP8 block-2 12.
Screening CCOC(=O)C1CCN(S(=O)(=O)c2ccc(-c3cc(C(F)(F)F)n(C)n3)s2)CC1 returned SENP7 inh -1, SENP6 block -9, C8 TRAIL sens 10, PPC-1+TRAIL kill -1, SENP8 block-1 -2, SENP8 block-2 52* and SENP8 conf-2 35.
Screening O=C(N/N=C/c1ccc2c(c1)OCO2)c1cccnc1 returned SENP7 inh 6, SENP6 block -14, C8 TRAIL sens 6, SENP8 block-1 -7 and SENP8 block-2 -11.
Screening O=c1cc(-c2ccc(F)cc2)oc2ccccc12 returned SENP7 inh 8, SENP6 block 16, C8 TRAIL sens 3, SENP8 block-1 -1 and SENP8 block-2 19.
`CC(=O)OCCCNc1cc(SCc2ccco2)c2nonc2c1[N+](=O)[O-]` gave SENP7 inh 34, SENP6 block 63*, C8 TRAIL sens 0, PPC-1+TRAIL kill -3, SENP8 block-1 60*, SENP8 block-2 50*, SENP8 conf-1 10, SENP6 confirm 12, SENP7 confirm -5, Casp3 SENP sel 5, SENP luc ctr -9 and SENP8 conf-2 17.

High-throughput results deposited in PubChem by Sanford-Burnham Center for Chemical Genomics.
